Compounds without any hit were thinned out: in the full panel of roughly 83,000, 20% have a hit.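 The endpoint reported here, percent growth, reads 100 for growth as untreated, 0 for no net growth and -100 for all cells dead.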 Calls of active or inactive are those of the source. How the source made its calls: active means growth percent below 10; inactive means the rest.

In this assay the test system is MDA-MB-468 breast. In words: NCI-60 one-dose screen, 48 h (100 = growth as untreated, 0 = no growth, -100 = all killed). The conditions noted are these: 10 µM unless noted.
On to `O=c1cc(-c2ccccc2)nc2sc(-c3c[nH]c4ccc(F)cc34)nn12`, for which the growth was 67.4% (inactive).

Consider `NS(=O)(=O)c1ccc(CCn2c(SCC(=O)N/N=C/c3cc4ccccc4[nH]3)nc3ccccc3c2=O)cc1`, for which the growth is 60.2% (inactive).

Consider `O=C(O)c1cccc2c1Cc1cc([N+](=O)[O-])ccc1-2`, for which the growth is 113% (inactive).

For the compound `CC(C)=CCc1cc2c(cc1O)C1=C(C(=O)C3=C(NCCS3(=O)=O)C1=O)C(C=C(C)C)O2` (stereo not drawn), the growth was -20.7% (active).

As for `CCN1C(=O)/C(=C/C=C/N(C)c2ccccc2)SC1=S`, the growth was 89.1% (inactive).

Take `CC1(n2nnnc2N2CCCN(c3ncccc3N)CC2)CCC1`: the growth is 93% (inactive).

As to `NS(=O)(=O)c1ccc(-c2cc(-c3nnc(SCC(=O)Nc4ccc(C(=O)/C=C/c5ccc(Cl)cc5)cc4)n3-c3ccccc3)c3ccccc3n2)cc1`, the growth was 84.5% (inactive).

With `CCN1/C(=C/C=C/C=C/c2sc3ccccc3[n+]2CC)Sc2ccccc21`, the growth is -81% (active).

Turning to `COc1cc(/C=C2/Oc3cc4occc4c(OC)c3C2=O)ccc1OCC(=O)Nc1ccncc1`, the growth was 105% (inactive).

In the case of `CC(C)c1ccc2occ(C=C3C(=O)NC(=O)NC3=O)c(=O)c2c1`, the growth was 96.9% (inactive).

`COc1ccc(Cn2cc(Cn3c(=O)c(-c4nc5ccccc5[nH]4)cc4ccccc43)nn2)c(OC)c1OC`: the growth is 13.6% (inactive).

Take `O=C(O)C(O)C(O)C(=O)O.[NH-]C1CCCCC1[NH-].[Pt+2]` (stereo not drawn): the growth is 95.5% (inactive).

For `O=C(Nc1ccccc1)Nc1cccc(-n2cc(-c3ccncc3)c(-c3ccc(O)c(Cl)c3)n2)c1`, the growth was 54.8% (inactive).

Values taken from PubChem BioAssay (NCI).
